Measurements as given in PubChem BioAssay (EPA / NIEHS).
Results filed as inconclusive are left out. A structure can be active in one record and inactive in another. The source made the active and inactive calls. Rule for the calls: active = hit-call score of the fitted dose curve at least 0.9, where 1 is the maximum; inconclusive = response in the unintended direction; inactive = score below 0.9.

Biological target: Cellular tumor antigen p53 (Homo sapiens) (UniProt P04637)
Experiment: TOX21_p53_BLA_p2_ratio: Tox21 HCT-116 p53 Agonism Beta-lactamase Assay, Ratio, Phase 2 (AID 2283592)
From the text: TOX21_p53_BLA_p2 is a cell-based, single-readout assay that uses HCT116, a human intestinal cell line, […] in a 1536-well plate.TOX21_p53_BLA_p2_ratio is an assay readout measuring reporter gene via receptor activity and designed using inducible reporter (beta lactamase induction) detected with GAL4 b-lactamase reporter gene. The signal is derived from the ratio of cleaved (ch2) to uncleaved (ch1) reporter gene substrate used as the measure of target activity.Data from the assay component TOX21_p53_BLA_p2_ratio was analyzed into 1 assay endpoint. This assay endpoint, TOX21_p53_BLA_p2_ratio, was analyzed in the positive analysis fitting direction relative to DMSO as the negative control and baseline of activity. Using a type of inducible reporter, gain-of-signal activity can be used to understand changes in the reporter gene as they relate to the gene TP53. Furthermore, this assay endpoint can be referred to as a primary readout, because this assay has produced multiple assay endpoints and this ratio serves a reporter gene function to understand target activity. To generalize the intended target to other relatable targets, this assay endpoint is annotated to the DNA binding intended target family, where the subfamily is tumor suppressor.
Thawing Method: Place 14 mL of pre-warmed thaw medium into a 15 mL of conical tub. Remove the vial of cells to be thawed from liquid nitrogen and thaw rapidly by placing at 37C in a water bath with gentle agitation for 1-2 minutes. Decontaminate the vial by wiping with 70% ethanol before opening in a biological safety cabinet. Transfer the vial contents drop-wise into 14 mL of thaw medium in a sterile 15-mL conical tub. Centrifuge cells at 900 rpm for 4 minutes and resuspend in thaw medium. Transfer contents to the T75 tissue culture flask containing Thaw Medium and place flask in a humidified 37C/5% CO2 incubator. Switch to growth medium at first passage.Propagation Method: Aspirate medium, rinse once in DPBS, add 0.25% Trypsin/EDTA and swirl to coat the cell evenly. Add an equal volume of Growth Medium to inactivate Trypsin after 2-3 minutes incubation at 37C. Centrifuge cells at 900 rpm for 4 minutes and resuspend in growth medium. Cell should be passage or fed at least twice a week.Assay Protocol: Harvest cells from culture in growth medium and resuspend in assay medium. 2.2 Dispense 4000 cells/5 uL/well into 1536-well black/clear bottom plates using a Multidrop dispenser. After the cells were incubated at 37C for 5 hours, 23 nL of compounds dissolved in DMSO were transferred to the assay plate by a PinTool resulting in a 217-fold dilution. Incubate the plates for 16 hours at 37C, 5% CO2. Add 1 uL of 6X LiveBLAzer FRET B/G (CCF4-AM) Substrate Mixture to each well using a BioRAPTR dispenser and incubate the plates at room temperature for 2 hours. Measure fluorescence intensity at 460 and 530 nm emission and 405 nm excitation by an Envision detector. Data is expressed as the ratio of 460nm/530nm emissions. Add 4 uL of Cell-titer Glo to each well using BioRAPTR and incubate the plates at room temperature for 2 hours. Measure fluorescence intensity by a VewLux plate reader.

Sequence of Cellular tumor antigen p53 (Homo sapiens) (P04637 whole entry, looked up): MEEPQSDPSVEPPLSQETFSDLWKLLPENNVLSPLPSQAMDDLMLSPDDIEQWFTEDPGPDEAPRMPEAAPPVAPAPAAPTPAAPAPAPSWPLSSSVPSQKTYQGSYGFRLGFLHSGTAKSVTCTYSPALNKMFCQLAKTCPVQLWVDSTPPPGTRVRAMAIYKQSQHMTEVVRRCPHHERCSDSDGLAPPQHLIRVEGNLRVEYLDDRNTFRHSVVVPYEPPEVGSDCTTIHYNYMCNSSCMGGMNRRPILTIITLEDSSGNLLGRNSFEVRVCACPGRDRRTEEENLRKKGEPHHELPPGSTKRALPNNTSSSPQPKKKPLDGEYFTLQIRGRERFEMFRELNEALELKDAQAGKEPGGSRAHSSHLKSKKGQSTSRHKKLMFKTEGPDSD

Compound | outcome | AC50
O=C(O)c1cc(O)c(O)c(O)c1 | inactive | –
CC(C)[C@@H](N)C(=O)O | inactive | –
CCC(C)(C)C | inactive | –
NCCCCCC(=O)O | inactive | –
CC(C)C(=O)OCC(=O)[C@@]12O[C@H](C3CCCCC3)O[C@@H]1C[C@H]1[C@@H]3CCC4=CC(=O)C=C[C@]4(C)[C@H]3[C@@H](O)C[C@@]12C | inactive | –
CC[C@H]1CN2CCc3cc(OC)c(OC)cc3[C@@H]2C[C@@H]1C[C@H]1NCCc2cc(OC)c(OC)cc21 | inactive | –
CCCCCCC/C=C/C=O | inactive | –
Oc1ccc(C2(c3ccc(O)cc3)CC3CC2C2CCCC32)cc1 (stereo not given) | – | 82.8 µM (active)
O=C(NCCNCC(O)COc1ccc(O)cc1)N1CCOCC1 (stereo not given) | inactive | –
N[C@@H](CSSC[C@H](N)C(=O)O)C(=O)O | inactive | –
Oc1cccc2ccccc12 | inactive | –
O=C(O)c1cccc(Cl)c1Cl | inactive | –
NC(=S)NS(=O)(=O)c1ccc(N)cc1 | inactive | –
C#CCN(C)Cc1ccccc1 | inactive | –
CCCCCCCCCCCCCCCCCC(=O)[O][Al] | inactive | –
COc1cc2c(cc1OC)CC(=O)N(CCCN(C)C[C@H]1Cc3cc(OC)c(OC)cc31)CC2 | inactive | –
SCCSCCS | inactive | –
CCCCOC(=O)COc1ccc(Cl)cc1Cl | inactive | –
O=C(O)C(Cc1cc(I)c(O)c(I)c1)c1ccccc1 (stereo not given) | inactive | –
CON=C1C[C@]2(C[C@@H]3C[C@@H](C/C=C(\C)C[C@@H](C)/C=C/C=C4\CO[C@@H]5[C@H](O)C(C)=C[C@@H](C(=O)O3)[C@]45O)O2)O[C@H](/C(C)=C/C(C)C)[C@H]1C | inactive | 21 µM (active)

Compound | outcome | AC50
CN[C@H]1CC[C@@H](c2ccc(Cl)c(Cl)c2)c2ccccc21 | inactive | –
CC(C)[N+]1(C)[C@@H]2CC[C@H]1CC(OC(=O)C(CO)c1ccccc1)C2 (stereo not given in full) | inactive | –
Nc1cccc(S(=O)(=O)O)c1 | inactive | –
COC(=O)C1=C(C)NC(C)=C(C(=O)OCCCN2CCC(c3ccccc3)(c3ccccc3)CC2)C1c1cccc([N+](=O)[O-])c1 (stereo not given) | – | 42 µM (active)
CC1(C)S[C@@H]2[C@H](NC(=O)C(C(=O)O)c3ccsc3)C(=O)N2[C@H]1C(=O)O (stereo not given in full) | inactive | –
CC(C)SCc1ccco1 | inactive | –
CCc1ccc(C)cc1 | inactive | –
O=C(O)CNC(=O)c1ccc([N+](=O)[O-])cc1 | inactive | –
Cc1ncc(CO)c(CN)c1O | inactive | –
O=C(Cl)c1ccccc1[N+](=O)[O-] | inactive | –
N#Cc1c(F)cccc1F | inactive | –
CC(C)OC(=O)OCOP(=O)(CO[C@H](C)Cn1cnc2c(N)ncnc21)OCOC(=O)OC(C)C | inactive | –
O=C[C@H](O)[C@@H](O)[C@H](O)[C@H](O)CO | inactive | –
OCC(O)CS (stereo not given) | inactive | –
O=C(NCC1CCCCN1)c1cc(OCC(F)(F)F)ccc1OCC(F)(F)F (stereo not given) | inactive | –
Cc1c(N(C)CS(=O)(=O)O)c(=O)n(-c2ccccc2)n1C | inactive | –
O=[N+]([O-])c1cccc(S(=O)(=O)NCCNS(=O)(=O)c2cccc([N+](=O)[O-])c2)c1 | inactive | –
CCCCCOc1ccc(C2SC(=O)NC2=O)cc1OCC (stereo not given) | inactive | –
NS(=O)(=O)c1cc2c(cc1Cl)NC=NS2(=O)=O | inactive | –
